Screening data as filed in PubChem BioAssay.
Sampled rows, rich in hits. Any-hit rate of the full collection: about 5.7%.
FAS TE block: FAS thioesterase (human) inhibition | P49327 | recombinant FAS-TE, OMFH fluorogenic substrate, fluorescence endpoint | inhibition, % at 15 µM | hit rate 0.67% among 360,000 | AID 602261;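 active means compounds whose normalised, plate-corrected inhibition of enzyme fluorescence in the single-dose primary screen is 50% or more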;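 further: 0% = DMSO with enzyme and 100% = substrate without enzyme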
rCAG binder: molecules binding r(CAG) RNA repeats; r(CAG) RNA repeat, TO-PRO-1 dye displacement fluorescence; inhibition, % at 3 µM; hit rate 1.3% among 370,000; AID 651821;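 active means inhibition above the plate cutoff, the mean of all test compounds on that plate plus 3 SD, cut at about 35% in these data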;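 further: 0% = DMSO alone and 100% = 100 µM mitoxantrone as full dye displacement; higher means more dye released from RNA so lower well fluorescence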
Myeloid diff MLP: compounds promoting myeloid differentiation. ER-HoxA9 myeloid progenitors, lysozyme-GFP differentiation, flow cytometry. calls only at 10 µM. hit rate 1% among 360,000;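 active means normalized GFP-positive differentiation at or above the plate's own cutoff, the solvent-only control mean plus 3 SD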;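 further: cells exposed to compound for four days before flow analysis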
MPTP block: permeability transition pore inhibition; isolated mouse mitochondria, Ca2+ swelling absorbance, 30 min; inhibition, % at 10 µM; hit rate 1.4% among 360,000; AID 602449;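 active means inhibition of 50% or more, scaled per plate between neutral and stimulator controls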;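 further: 0% = DMSO wells given calcium and 100% = 1 mM EGTA wells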
NR3A LBD binder: modulates the human NR3A ligand-binding domain; NR3A LBD differential scanning fluorimetry, Tm shift; 0% = protein alone, 100% = glycine-bound protein; hit rate 2.5% among 340,000; AID 1259313; Tm shift relative to glycine control, % at 25 µM;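 active means melting temperature shift of at least 10% of the positive control shift, at one fixed dose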
rCAG binder conf: r(CAG) RNA repeat binding, confirmation; shares compounds with rCAG binder; TO-PRO-1 dye displacement fluorescence; inhibition, % at 3 µM; hit rate 70% among 4,300; AID 652065;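 active means inhibition above a per-plate cutoff, the mean inhibition of sample wells plus 3 SD, cut at about 35% in these data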;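 further: loss of TO-PRO-1 fluorescence as compound displaces dye from 1x1 AA loop RNA; 0% = DMSO only wells and 100% = 100 µM mitoxantrone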
dCAG dye counter: DNA CAG dye complex inhibition counter-screen; d(CAG) DNA oligo TO-PRO-1 dye displacement, fluorescence; hit rate 94% among 4,300; AID 652068; shares compounds with rCAG binder; inhibition, % at 3 µM;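 active means inhibition above its plate's cutoff, the mean test-well inhibition plus 3 SD, cut at about 4.8% in these data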;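 further: 0% = DNA dye mix with DMSO and 100% = 100 µM mitoxantrone; hits displace the dye from DNA and so lower well fluorescence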
Active calls of the source: *; i = inactive; ? = inconclusive; / = no result shown.

SMILES	FAS TE block	rCAG binder	Myeloid diff MLP	MPTP block	NR3A LBD binder	rCAG binder conf	dCAG dye counter
Cn1c(SCC(=O)Nc2cccc3ccccc23)nc(O)cc1=O	-5.0	40.8*	i	-0.3	-4.3	9.6	4.3
O=C(CSc1nc2ccccc2s1)Nc1cc(S(=O)(=O)N2CCOCC2)ccc1O	-6.6	48.8*	i	23.5	-1.2	39.7*	15.9*
N#Cc1sc2nccc(Nc3ccccc3)c2c1N	3.1	37.8*	i	26.1	1.4	2.2	0.2
CC(C)(C)c1ccc(S(=O)(=O)NC(=O)C2(C)CCN2C(=O)C2(c3ccccc3)CC2)cc1 (configuration not stated)	-6.9	47.1*	i	-0.5	/	39.9*	10.1*
CN(C)C(=O)Nc1ccc(Cl)c(Cl)c1	-4.0	3.0	i	-1.1	/	/	/
CC(=O)Nc1ccc(C=NNc2ccc(S(=O)(=O)Nc3ccccc3C(=O)O)cc2[N+](=O)[O-])cc1	-3.2	88.5*	i	1.3	22.5*	91.8*	73.7*
CC(C)C(=O)N1CCCC1(C)C(=O)Nc1ccc(-n2cccc2)cc1 (configuration not stated)	1.8	1.0	i	-2.1	/	/	/
C=CCN(CC#Cc1ccccn1)Cc1ccc(OC)cc1OC	/	0.5	/	/	/	/	/
CCC(Sc1nc(-c2ccccc2)c(C#N)c(=O)[nH]1)C(=O)Nc1nnc(C)s1 (configuration not stated)	-9.5	43.9*	i	0.4	-10.5	42.6*	11.9*
CCN(CC)S(=O)(=O)c1cccc(C(=O)N/N=C/c2cccc(O)c2O)c1	4.0	37.4*	?	1.6	-2.7	33.0	13.0*
CCOC(=O)c1cc(C#N)c(SCC(=O)Nc2ccc(C(C)=O)cc2)[nH]c1=O	3.6	42.6*	i	12.5	-1.7	43.6*	10.4*
NC(Cc1ccc(Cl)cc1)c1csc(NC(=O)Nc2ccccc2)n1 (configuration not stated)	0.6	37.8*	i	6.9	/	22.7	10.8*
COc1ccc(NC(=O)CCCNC(=O)c2ccc(Cl)cc2)cc1OC	-5.0	-2.7	i	-0.4	0.6	/	/
COc1ccc(-c2nnc(SCC(=O)Nc3ccc(S(=O)(=O)Nc4cc(C)nc(C)n4)cc3)n2-c2ccc(OC)cc2)cc1	/	48.8*	/	/	/	43.6*	15.2*
CCCCCCC12C(=Cc3cc(C)ccc31)c1ccccc1C(CC(=O)NCc1ccccc1)N2C(=O)OC (configuration not stated)	/	6.5	/	/	/	/	/
O=S(=O)(Nc1ncnc2sc3c(c12)CCC3)c1ccc2ccccc2c1	-0.1	68.8*	i	0.1	-2.6	56.4*	21.1*
CSc1nsc2nc(=O)c(/C=C3\C(C)=Nc4ccc(C)cc43)c(N)n12	2.9	65.9*	i	3.0	21.3*	46.2*	12.2*
CCN=C1NC(c2ccccc2C(F)(F)F)C(C(=O)OC)=C(C)N1C (configuration not stated)	/	2.2	/	/	/	/	/
Cc1ccc([C@@H]2CC=C(C(=O)O)[C@H](c3cccc(Cl)c3)N2S(=O)(=O)c2ccccc2C)cc1	8.8	81.8*	i	1.8	-0.3	76.9*	43.4*
Cn1c(=O)c(=O)n(C)c2cc(S(=O)(=O)N3CCN(Cc4ccc(F)cc4)CC3)ccc21	/	9.2	/	/	/	/	/
Nc1ccn([C@@H]2O[C@H](C(=O)N[C@H](Cc3ccccc3)C(=O)NCC(F)(F)F)[C@@H](O)[C@H]2O)c(=O)n1	/	3.6	/	/	/	/	/
COc1ccc(C)cc1N1CC(C(=O)Nc2ccccc2C(=O)NC2CC2)CC1=O (configuration not stated)	-5.1	2.2	i	-0.8	3.8	/	/
O=C(NC(=S)N(Cc1ccccc1)Cc1ccccc1)C1CCCCC1	24.2	2.4	i	-0.4	-5.5	/	/
O=[N+]([O-])c1ccc2nc(NS(=O)(=O)c3ccccc3[N+](=O)[O-])sc2c1	1.2	40.5*	i	23.2	14.4*	39.4*	12.1*
CCN(CC)C(=O)c1cn(CCC#N)nc1-c1ccc(F)cc1	-2.1	-5.3	i	2.7	0.3	/	/
SMILES	FAS TE block	rCAG binder	Myeloid diff MLP	MPTP block	NR3A LBD binder	rCAG binder conf	dCAG dye counter
CCOc1ccc(NC(=O)CSc2nnc(-c3ccco3)n2C)cc1	-1.3	-1.8	i	-3.2	-0.5	/	/
Cc1ccc(OCC(=O)Nc2ccc(C(=O)Nc3ccccc3C(=O)O)cc2)cc1C	8.1	50.8*	i	0.9	/	79.7*	45.5*
Cc1ccc(Nc2nnc(SC/C(O)=C(\C#N)c3nc4ccccc4[nH]3)s2)c(C)c1	0.2	38.7*	i	6.7	12.9*	41.5*	16.4*
CCOC(=O)N(C)C[C@H]1OCc2cnnn2CCCC(=O)N([C@H](C)CO)C[C@@H]1C	/	0.1	/	/	/	/	/
CC(=O)N(C)C[C@@H]1OCc2ccccc2-c2c(n(C)c3ccccc23)C(=O)N([C@@H](C)CO)C[C@@H]1C	/	3.2	/	/	/	/	/
CC(CNC(=O)[C@H]1O[C@@H](n2cnc3c(=O)[nH]c(N)nc32)[C@H](O)[C@@H]1O)c1ccccc1 (some centres not stated)	/	2.5	/	/	/	/	/
COc1ccc(C(=O)Nc2ccc(C(=O)O)cc2NC(=O)c2ccc(OC)cc2)cc1	0.5	35.7*	i	1.5	1.1	20.1	2.6
O=C(CSc1nc(O)c(Cc2ccccc2)c(=O)[nH]1)Nc1nnc(SCc2ccccc2)s1	-1.1	52.8*	i	2.4	-9.9	28.4	7.5*
CC(C)c1ccc(NC(=O)CSc2nc3ncccc3[nH]2)cc1	3.1	3.3	i	3.7	-0.8	/	/
COc1cc(NS(=O)(=O)c2ccc(NC(=S)NC(=O)C3CCCC3)cc2)nc(OC)n1	-4.4	44.5*	i	-0.9	-1.6	32.9	10.2*
CC1(C(=O)NS(=O)(=O)c2ccc(Cl)cc2)CCN1C(=O)C1(c2ccccc2)CCCC1 (configuration not stated)	-4.6	49.9*	i	3.2	/	40.1*	11.8*
O=C(O)Cn1cnc2c(OCc3ccccc3)ncnc21	-5.1	0.5	i	-2.0	2.6	/	/
COc1cccc(S(=O)(=O)N(C)C[C@H]2OCc3cnnn3CCCC(=O)N([C@H](C)CO)C[C@H]2C)c1	-10.5	0.9	i	-0.2	/	/	/
CC(=O)OCCCNc1cc(SCc2ccco2)c2nonc2c1[N+](=O)[O-]	18.9	59.6*	i	-0.4	-24.9	22.0	9.8*
O=c1cc(-c2ccc(O)cc2)oc2c1ccc1ccccc12	-1.9	15.2	i	5.8	0.2	/	/
